From PubChem BioAssay AID1309 (The Scripps Research Institute Molecular Screening Center, 2008)
Hit rate of the full screen: of about 1,200 compounds, about 130 (11%) were called active. A selection follows. Unmarked numbers belong to inactive results. Cut-off read from the data, not from the text of the source: active = activation above about 120%; inactive = the rest.

Experiment: activation of NF-kB-driven transcription – cell-based, counter-screen for STAT3 activator project (AID 1309);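 note: reporter induced by TNF-alpha stimulation; 100% = median of stimulated DMSO wells and 0% = no signal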
Settings: human cells, NF-kappaB reporter activation; at 5.7 µM; stronger effect = higher value

SMILES | activation (% of control)
O=C(Nc1cc(C(F)(F)F)ccc1Cl)c1cc(C2CC2)on1 | 100%
Cc1ccc(/C=N/NC(=O)COc2ccccc2-c2ccccc2)cc1 | 155% (active)
COC(=O)c1[nH]c2cccc(C)c2c1NC(=O)CN1CCCc2ccccc21 | 96.7%
O=C(Cc1c[nH]c2ccccc12)OCCOC(=O)Cc1c[nH]c2ccccc12 | 99.2%
N#Cc1ccccc1NC(=O)COc1c(Br)cc(Br)c2cccnc12 | 107%
O=C(O)CSCc1nc2ccccc2s1 | 112%
CC(=O)Nc1ccc(NC(=O)COc2ccccc2C(=O)Nc2cccc(Cl)c2Cl)cc1 | 102%
Oc1c(C=Nc2cccc3nsnc23)ccc2ccccc12 | 96.6%
COCCCNc1nc2c(-c3cccc(C(F)(F)F)c3)nnn2c2ccccc12 | 109%
COc1cccc(NC(=S)C(C#N)=C2N(C)c3ccccc3N2C)c1 | 94.8%
Oc1cccc(C2c3[nH]c4ccccc4c3CCN2Cc2cnn(-c3ccccc3)c2)c1 (stereo not given) | 105%
OC(COc1ccc2ccccc2c1)CN1CCOCC1 (stereo not given) | 107%
COc1ccccc1C1C2=C(COC2=O)Nc2cc3c(cc21)OCO3 (stereo not given) | 166% (active)
CN1C(=O)/C(=C\c2cc(Br)cs2)c2ccccc21 | 120%
CCOC(=O)N1CCN(CC(=O)Nc2cc(C)nn2-c2nc3ccccc3s2)CC1 | 106%
CSc1nc(N(C)NC(=O)c2cccc(C)c2)c2ccccc2n1 | 159% (active)
Cn1nc(-c2ccc(Cl)cc2)c2cc(C(=O)NCc3ccco3)sc21 | 104%
COc1cc(NS(=O)(=O)c2ccc(N/C=C(\C=O)c3nc4cc(Cl)ccc4o3)cc2)nc(OC)n1 | 104%
Cc1ccc(S(=O)(=O)Nc2nc3ccccc3nc2N2CCc3ccccc3C2)cc1 | 107%
c1ccc(-c2cn3c(n2)CCc2ccc4cccnc4c2-3)cc1 | 106%
Cc1ccc(C2=NN(C)c3nc4ccccc4n3C2)cc1 | 112%
Cc1ccc(Nc2nc(-c3sc(NC(=O)c4ccccc4)nc3C)cs2)cc1 | 102%
CC(C)CNC(=O)COC(=O)/C=C/c1ccccc1[N+](=O)[O-] | 97.8%
O=C(NCc1ccco1)c1cccn2c(=O)c3c4c(sc3nc12)CCCC4 | 106%
Cc1ccc(NC(=O)c2cc([N+](=O)[O-])ccc2Cl)c(O)c1 | 107%

SMILES | activation (% of control)
COc1ccccc1-c1nnc(SCC(=O)N2CC(C)CC(C)C2)o1 (stereo not given) | 101%
COc1ccc(C2c3[nH]c4ccccc4c3CCN2CCCn2cccn2)cc1C (stereo not given) | 102%
NC(=O)CSc1c[nH]c2ccccc12 | 102%
O=c1[nH]c(CSc2ncc(-c3ccc(F)cc3)n2Cc2ccco2)nc2ccccc12 | 107%
COc1ccccc1N1CCN(C(=O)c2cc3c(-c4ccc(Cl)cc4)nn(C)c3s2)CC1 | 101%
C/C(=N\c1nc2ccccc2n1C)c1cc(Cl)ccc1O | 99.6%
CSc1nc2sc3c(c2c(=O)[nH]1)CCc1ccccc1-3 | 108%
COc1ccc(NC(=O)ON=C2c3ccccc3-c3ccccc32)cc1 | 108%
C/C(=N\NC(=O)CNc1cccc2ccccc12)c1ccc(Br)s1 | 103%
CCn1c(SCC(=O)N/N=C/C=C/c2ccccc2[N+](=O)[O-])nnc1-c1ccccc1 | 101%
Oc1cccc2ccc(/C=C/c3ccc(Br)s3)nc12 | 122% (active)
CCOC(=O)C1CCN(c2ncnc3c2oc2ccc(Br)cc23)CC1 | 102%
Cc1csc2ncc(C(=O)N(Cc3ccccc3)c3ccccn3)c(=O)n12 | 103%
COc1ccc(-c2c3c(=O)n(C)c(=O)n(C)c3cn2-c2cccc(OC)c2)cc1 | 103%
COc1ccc(C)cc1NC(=O)c1[nH]c(C)c(C(C)=O)c1C | 99.2%
CCCS(=O)(=O)Nc1c(C(=O)O)[nH]c2ccccc12 | 103%
COc1cc(OC)cc(C(=O)N[C@H](C(=O)Nc2nc3ccccc3[nH]2)C(C)C)c1 | 138% (active)
C=CCn1c(-c2ccccc2OCC)n[nH]c1=S | 115%
C=CCCC(=O)Nc1nc(C)c(-c2csc(Nc3ccc(Cl)cc3)n2)s1 | 107%
CCOC(=O)CN(C)Cc1c[nH]c2ccccc12 | 105%
COc1nc(N=C(N)N)nc2c(C)cccc12 | 109%
O=C(C1CCN(S(=O)(=O)Cc2ccccc2)CC1)N1CCCc2ccccc21 | 108%
Cc1nc(N=C(N)N)nc2c(C)cccc12 | 110%
Cc1cccc(C(=O)Nc2nnc(Cc3c[nH]c4ccccc34)s2)c1 | 101%
Cc1cccc(C(=O)N2CCc3c([nH]c4ccccc34)C2CC(C)C)n1 (stereo not given) | 110%

SMILES | activation (% of control)
Cc1cccc(N(CC(=O)N=Nc2c(O)[nH]c3ccccc23)S(C)(=O)=O)c1C | 103%
O=C1CCCN1CCCNc1ncnc2c1[nH]c1ccccc12 | 100%
Fc1ccc2nc(-c3ccccc3)nc(SCc3nnc(-c4ccccc4)o3)c2c1 | 106%
COc1ccc(/C=N/Nc2ncnc3sc4c(c23)CCCC4)cc1O | 110%
CCSc1nnc(-c2cc3c(s2)-c2ccccc2CC3)o1 | 118%
Cc1ccc(OCc2nnc(SC3CCc4ccccc4C3=O)n2C)cc1 (stereo not given) | 111%
CSCCC(NC(=O)c1ccco1)C(=O)OCC(=O)Nc1ncc(Cl)c(C)c1Cl (stereo not given) | 97.1%
COc1ccc(Cl)cc1NC(=O)c1oc(C)nc1C | 108%
COC(=O)c1[nH]c2ccccc2c1NC(=O)CN1CCCc2ccccc21 | 106%
N#Cc1c(C(F)(F)F)cc(-c2ccc(Cl)cc2)nc1SCC(=O)O | 107%
Cc1ccc(-c2cc(C(=O)Nc3nn[nH]n3)c3ccccc3n2)c(C)c1 | 99.3%
COc1ccc([N+](=O)[O-])cc1C1NN=C(c2cccc3ccccc23)S1 (stereo not given) | 114%
CN1CCN(c2ccc([N+](=O)[O-])c(Sc3nc4ccccc4[nH]3)c2)CC1 | 102%
COc1cccc(/C=C(/CC(=O)Nc2ccc(N3CCOCC3)cc2)c2nc3ccccc3s2)c1 | 114%
Cc1ccc(N=Nc2c(C)[nH]n(-c3ccccc3)c2=O)cc1 | 106%
CCCCC(=O)Nc1nc(C)c(-c2csc(Nc3ccc(Cl)cc3)n2)s1 | 101%
COC(=O)c1[nH]c2ccccc2c1NS(=O)(=O)c1ccc(OC)cc1OC | 104%
CCOC(=O)c1c(-c2cccc(C)c2)csc1NC(=O)c1c(-c2ccccc2)noc1C | 71.3%
CCOc1ccc(C2c3[nH]c4ccccc4c3CCN2Cc2cn(CC)nc2C)cc1 (stereo not given) | 111%
COc1ccccc1-c1nnc(NC(=O)c2ccc3ncsc3c2)o1 | 127% (active)
Cc1nc2ccccc2cc1O | 98%
Cn1cccc1C(=O)Nc1nccs1 | 111%
O=[N+]([O-])c1ccc(N2CCN(S(=O)(=O)c3ccc4ccccc4c3)CC2)cc1NCc1ccco1 | 105%
O=C(O)CS/C(=C\c1ccc(F)cc1)c1nc2ccccc2s1 | 116%
CCNCc1cc2cc(C)ccc2[nH]c1=O | 101%
